Data from PubChem BioAssay AID1159580 (chemical genetic matrix, 2015).
Where “and” joins values, the source holds several entries; their conditions need not be identical. Identical values can stand only once. In all, about 5,500 compounds went through this assay and about 2,000 (36%) were called active. Roughly 18% stayed inconclusive and do not appear here. This is one part of the list. Values without a mark were called inactive. Cut-off read from the data, not from the text of the source: active = normalized growth mostly below about 0.91 (no sharp cut-off); inconclusive = no clear call, values can overlap the other calls; inactive = mostly above about 0.92.

Test: chemical genetic growth profiling, strain panel (AID 1159580);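 note: tested at 20 µM; growth read once vehicle control cultures reached saturation at 30 °C; 1 = growth at the plate median or of vehicle wells; lower values mean less growth of the strain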
Details: S. cerevisiae deletion strains, growth OD

Compound: CCN(CCCc1ccccc1)CCCc1ccccc1
- normalized growth (locus YAL021C, strain ccr4, stronger effect = lower value): 0.915
- normalized growth (locus YAL026C, strain drs2, stronger effect = lower value): 0.862 (active)
- normalized growth (locus YAL030W, strain snc1, stronger effect = lower value): 0.991
- normalized growth (locus YBL061C, strain skt5, stronger effect = lower value): 0.981
- normalized growth (locus YBR009C, strain hhf1, stronger effect = lower value): 1.01
- normalized growth (locus YBR021W, strain FUR4, stronger effect = lower value): 0.977
- normalized growth (locus YBR023C, strain chs3, stronger effect = lower value): 0.96
- normalized growth (locus YBR171W, strain sec66, stronger effect = lower value): 0.97
- normalized growth (locus YBR229C, strain ROT2, stronger effect = lower value): 1
- normalized growth (locus YBR231C, strain swc5, stronger effect = lower value): 0.987
- normalized growth (locus YBR279W, strain paf1, stronger effect = lower value): 0.983
- normalized growth (locus YCL011C, strain gbp2, stronger effect = lower value): 0.966
- normalized growth (locus YCL016C, strain dcc1, stronger effect = lower value): 0.939
- normalized growth (locus YCL029C, strain bik1, stronger effect = lower value): 1.02
- normalized growth (locus YCL061C, strain MRC1, stronger effect = lower value): 0.965
- normalized growth (locus YCL069W, strain vba3, stronger effect = lower value): 0.985
- normalized growth (locus YCR088W, strain abp1, stronger effect = lower value): 0.99
- normalized growth (locus YDL005C, strain med2, stronger effect = lower value): 0.99
- normalized growth (locus YDL035C, strain GPR1, stronger effect = lower value): 0.976
- normalized growth (locus YDL040C, strain nat1, stronger effect = lower value): 0.984
- normalized growth (locus YDL074C, strain BRE1, stronger effect = lower value): 1.01
- normalized growth (locus YDL101C, strain DUN1, stronger effect = lower value): 1.02
- normalized growth (locus YDL134C, strain PPH21, stronger effect = lower value): 0.976
- normalized growth (locus YDL185W, strain tfp1, stronger effect = lower value): 1.03
- normalized growth (locus YDL192W, strain arf1, stronger effect = lower value): 1.02
- normalized growth (locus YDR001C, strain nth1, stronger effect = lower value): 0.985
- normalized growth (locus YDR069C, strain doa4, stronger effect = lower value): 0.974
- normalized growth (locus YDR101C, strain arx1, stronger effect = lower value): 1.03
- normalized growth (locus YDR137W, strain rgp1, stronger effect = lower value): 0.735 (active)
- normalized growth (locus YDR150W, strain NUM1, stronger effect = lower value): 1
- normalized growth (locus YDR159W, strain sac3, stronger effect = lower value): 1.01
- normalized growth (locus YDR162C, strain NBP2, stronger effect = lower value): 1.01
- normalized growth (locus YDR195W, strain ref2): 1.02
- normalized growth (locus YDR297W, strain sur2, stronger effect = lower value): 0.99
- normalized growth (locus YDR318W, strain mcm21, stronger effect = lower value): 1.01
- normalized growth (locus YDR334W, strain swr1, stronger effect = lower value): 0.983
- normalized growth (locus YDR335W, strain msn5, stronger effect = lower value): 0.983
- normalized growth (locus YDR388W, stronger effect = lower value): 1.02
- normalized growth (locus YDR392W, strain spt3, stronger effect = lower value): 0.951
- normalized growth (locus YDR502C, strain sam2, stronger effect = lower value): 1.02
- normalized growth (locus YEL003W, strain gim4, stronger effect = lower value): 0.99
- normalized growth (locus YEL037C, strain rad23, stronger effect = lower value): 0.984
- normalized growth (locus YEL061C, strain CIN8 (second series), stronger effect = lower value): 0.988
- normalized growth (locus YEL061C, strain CIN8, stronger effect = lower value): 1
- normalized growth (locus YER015W, strain faa2, stronger effect = lower value): 0.977
- normalized growth (locus YER016W, strain bim1, stronger effect = lower value): 1
- normalized growth (locus YER110C, stronger effect = lower value): 1.04
- normalized growth (locus YER111C, strain swi4, stronger effect = lower value): 0.962
- normalized growth (locus YER155C, strain BEM2 (second series), stronger effect = lower value): 0.99
- normalized growth (locus YER155C, strain BEM2, stronger effect = lower value): 0.999
- normalized growth (locus YER167W, strain BCK2, stronger effect = lower value): 0.975
- normalized growth (locus YFR010W, strain ubp6, stronger effect = lower value): 0.98
- normalized growth (locus YGL078C, strain dbp3, stronger effect = lower value): 1.02
- normalized growth (locus YGL086W, strain mad1, stronger effect = lower value): 1.01
- normalized growth (locus YGL167C, strain pmr1, stronger effect = lower value): 0.983
- normalized growth (locus YGL173C, strain kem1, stronger effect = lower value): 0.979
- normalized growth (locus YGL227W, strain vid30, stronger effect = lower value): 0.994
- normalized growth (locus YGL240W, strain doc1, stronger effect = lower value): 0.971
- normalized growth (locus YGL248W, strain PDE1, stronger effect = lower value): 0.997
- normalized growth (locus YGL253W, strain hxk2, stronger effect = lower value): 0.978
- normalized growth (locus YGR078C, strain PAC10, stronger effect = lower value): 1
- normalized growth (locus YGR135W, strain pre9, stronger effect = lower value): 1.01
- normalized growth (locus YGR252W, strain gcn5, stronger effect = lower value): 0.945
- normalized growth (locus YHR013C, strain ard1, stronger effect = lower value): 0.927
- normalized growth (locus YHR027C, strain rpn1, stronger effect = lower value): 0.978
- normalized growth (locus YHR030C, strain SLT2, stronger effect = lower value): 1 and 1.01
- normalized growth (locus YHR079C, strain IRE1 (second series), stronger effect = lower value): 1.03
- normalized growth (locus YHR079C, strain IRE1, stronger effect = lower value): 1.03
- normalized growth (locus YHR094C, strain hxt1, stronger effect = lower value): 1.03
- normalized growth (locus YHR129C, strain ARP1, stronger effect = lower value): 1
- normalized growth (locus YHR142W, strain chs7, stronger effect = lower value): 0.93
- normalized growth (locus YHR200W, strain rpn10, stronger effect = lower value): 1.02
- normalized growth (locus YIL066C, strain RNR3, stronger effect = lower value): 0.965
- normalized growth (locus YIL073C, strain SPO22, stronger effect = lower value): 0.999
- normalized growth (locus YIL125W, strain kgd1, stronger effect = lower value): 1.03
- normalized growth (locus YIR030C, strain dcg1, stronger effect = lower value): 1.03
- normalized growth (locus YJL092W, strain hpr5, stronger effect = lower value): 0.976
- normalized growth (locus YJL095W, strain BCK1 (second series), stronger effect = lower value): 0.981
- normalized growth (locus YJL095W, strain BCK1, stronger effect = lower value): 1.02
- normalized growth (locus YJL115W, strain asf1, stronger effect = lower value): 0.98
- normalized growth (locus YJL129C, strain trk1, stronger effect = lower value): 0.956
- normalized growth (locus YJL134W, strain LCB3, stronger effect = lower value): 1
- normalized growth (locus YJL154C, strain vps35, stronger effect = lower value): 0.977
- normalized growth (locus YJL164C, strain tpk1, stronger effect = lower value): 0.97
- normalized growth (locus YJL166W, strain qcr8, stronger effect = lower value): 0.93
- normalized growth (locus YJL168C, strain set2, stronger effect = lower value): 1.02
- normalized growth (locus YJL187C, strain SWE1 (second series), stronger effect = lower value): 1.02
- normalized growth (locus YJL187C, strain SWE1, stronger effect = lower value): 0.991
- normalized growth (locus YJR043C, strain POL32, stronger effect = lower value): 0.949
- normalized growth (locus YJR066W, strain TOR1, stronger effect = lower value): 0.985
- normalized growth (locus YKL009W, strain mrt4, stronger effect = lower value): 1.01
- normalized growth (locus YKL068W, stronger effect = lower value): 1.01
- normalized growth (locus YKL085W, strain MDH1 (second series), stronger effect = lower value): 1
- normalized growth (locus YKL085W, strain MDH1, stronger effect = lower value): 1
- normalized growth (locus YKL160W, strain elf1, stronger effect = lower value): 0.935
- normalized growth (locus YKR001C, strain vps1, stronger effect = lower value): 1.02
- normalized growth (locus YKR026C, strain gcn3, stronger effect = lower value): 0.983
- normalized growth (locus YKR091W, strain srl3, stronger effect = lower value): 0.99
- normalized growth (locus YLL001W, strain dnm1, stronger effect = lower value): 0.914
- normalized growth (locus YLL026W, stronger effect = lower value): 0.997
- normalized growth (locus YLL041C, strain sdh2, stronger effect = lower value): 0.989
- normalized growth (locus YLR027C, strain aat2, stronger effect = lower value): 0.982
- normalized growth (locus YLR039C, strain RIC1, stronger effect = lower value): 1.04
- normalized growth (locus YLR058C, strain SHM2, stronger effect = lower value): 1.02
- normalized growth (locus YLR102C, strain apc9, stronger effect = lower value): 1.02
- normalized growth (locus YLR113W, strain HOG1, stronger effect = lower value): 1.01
- normalized growth (locus YLR221C, strain rsa3, stronger effect = lower value): 0.961
- normalized growth (locus YLR258W, strain gsy2, stronger effect = lower value): 0.973
- normalized growth (locus YLR262C, strain YPT6 (second series), stronger effect = lower value): 0.701 (active)
- normalized growth (locus YLR262C, strain YPT6, stronger effect = lower value): 1.06
- normalized growth (locus YLR268W, strain sec22, stronger effect = lower value): 1.03
- normalized growth (locus YLR320W, strain mms22, stronger effect = lower value): 0.894
- normalized growth (locus YLR330W, strain CHS5, stronger effect = lower value): 0.994
- normalized growth (locus YLR342W, strain FKS1 (second series), stronger effect = lower value): 0.963
- normalized growth (locus YLR342W, strain FKS1, stronger effect = lower value): 0.981
- normalized growth (locus YLR357W, strain rsc2, stronger effect = lower value): 0.953
- normalized growth (locus YLR370C, strain arc18, stronger effect = lower value): 0.963
- normalized growth (locus YLR371W, strain rom2, stronger effect = lower value): 1.02
- normalized growth (locus YLR384C, strain iki3, stronger effect = lower value): 0.983
- normalized growth (locus YLR418C, strain cdc73, stronger effect = lower value): 0.988
- normalized growth (locus YML016C, strain PPZ1, stronger effect = lower value): 1.01
- normalized growth (locus YML032C, strain rad52, stronger effect = lower value): 1.01
- normalized growth (locus YML120C, strain ndi1, stronger effect = lower value): 0.943
- normalized growth (locus YML124C, strain tub3, stronger effect = lower value): 1.02
- normalized growth (locus YMR058W, strain fet3, stronger effect = lower value): 0.97
- normalized growth (locus YMR078C, strain ctf18, stronger effect = lower value): 1.03
- normalized growth (locus YMR125W, strain sto1, stronger effect = lower value): 0.96
- normalized growth (locus YMR129W, stronger effect = lower value): 0.984
- normalized growth (locus YMR205C, strain PFK2, stronger effect = lower value): 0.952
- normalized growth (locus YMR223W, strain ubp8, stronger effect = lower value): 1.02
- normalized growth (locus YMR231W, strain pep5, stronger effect = lower value): 0.99
- normalized growth (locus YMR307W, strain GAS1, stronger effect = lower value): 1.06
- normalized growth (locus YNL067W, strain RPL9B, stronger effect = lower value): 1.02
- normalized growth (locus YNL071W, strain lat1, stronger effect = lower value): 0.973
- normalized growth (locus YNL153C, strain GIM3, stronger effect = lower value): 1
- normalized growth (locus YNL183C, strain NPR1, stronger effect = lower value): 0.957
- normalized growth (locus YNL209W, strain ssb2, stronger effect = lower value): 0.975
- normalized growth (locus YNL233W, strain BNI4, stronger effect = lower value): 1.03
- normalized growth (locus YNL248C, strain rpa49, stronger effect = lower value): 0.951
- normalized growth (locus YNL250W, strain rad50, stronger effect = lower value): 1.02
- normalized growth (locus YNL271C, strain bni1, stronger effect = lower value): 1.04
- normalized growth (locus YNL298W, strain CLA4, stronger effect = lower value): 1.03
- normalized growth (locus YNL307C, strain MCK1, stronger effect = lower value): 1.04
- normalized growth (locus YNL322C, strain KRE1 (second series), stronger effect = lower value): 0.992
- normalized growth (locus YNR049C, strain mso1, stronger effect = lower value): 0.977
- normalized growth (locus YNR052C, strain pop2, stronger effect = lower value): 1.03
- normalized growth (locus YOL006C, strain TOP1, stronger effect = lower value): 0.909
- normalized growth (locus YOL012C, strain htz1): 0.929
- normalized growth (locus YOL147C, strain pex11, stronger effect = lower value): 1.03
- normalized growth (locus YOR001W, strain rrp6, stronger effect = lower value): 0.982
- normalized growth (locus YOR061W, strain CKA2, stronger effect = lower value): 1.01
- normalized growth (locus YOR069W, strain VPS5, stronger effect = lower value): 1.01
- normalized growth (locus YOR070C, strain gyp1, stronger effect = lower value): 0.979
- normalized growth (locus YOR080W, strain dia2, stronger effect = lower value): 0.984
- normalized growth (locus YOR083W, strain WHI5, stronger effect = lower value): 0.93
- normalized growth (locus YOR106W, strain vam3, stronger effect = lower value): 0.961
- normalized growth (locus YOR136W, strain idh2, stronger effect = lower value): 1.03
- normalized growth (locus YOR144C, strain elg1, stronger effect = lower value): 1.03
- normalized growth (locus YOR184W, strain ser1, stronger effect = lower value): 1.05
- normalized growth (locus YOR231W, strain MKK1, stronger effect = lower value): 1.01
- normalized growth (locus YOR265W, strain rbl2, stronger effect = lower value): 1
- normalized growth (locus YOR270C, strain vph1, stronger effect = lower value): 0.885
- normalized growth (locus YOR290C, strain snf2, stronger effect = lower value): 0.919
- normalized growth (locus YOR316C, strain cot1, stronger effect = lower value): 1.03
- normalized growth (locus YPL051W, strain arl3, stronger effect = lower value): 0.93
- normalized growth (locus YPL078C, strain atp4, stronger effect = lower value): 0.932
- normalized growth (locus YPL106C, strain sse1, stronger effect = lower value): 0.947
- normalized growth (locus YPL240C, strain hsp82, stronger effect = lower value): 0.996
- normalized growth (locus YPL241C, strain CIN2, stronger effect = lower value): 1
- normalized growth (locus YPL256C, strain CLN2, stronger effect = lower value): 1.01
- normalized growth (locus YPR119W, strain clb2, stronger effect = lower value): 1.03
- normalized growth (locus YPR141C, strain kar3, stronger effect = lower value): 1.04
- normalized growth (locus YPR163C, strain tif3, stronger effect = lower value): 1.05
- normalized growth (locus YPR167C, strain met16, stronger effect = lower value): 1.03
- normalized growth (strain wtn01, stronger effect = lower value): 1.04
